Assays:
Conditions in all cases: concentration: 1 μM, replicates: in singlicate; n = 1
PIP5K2C = system: T1, PIP5K2C
T1 construct: gene PIP4K2C

PKAC-alpha = system: T2, PKAC-alpha
T2 construct: gene PRKACA

PKAC-beta = system: T3, PKAC-beta
T3 construct: gene PRKACB

PKMYT1 = system: PKMYT1
PKN1 = system: PKN1
PKN2 = system: PKN2
PLK1 = system: PLK1
PLK2 = system: PLK2
PLK3 = system: PLK3
PLK4 = system: PLK4
PRKCD = system: PRKCD
PRKCE = system: PRKCE
PRKCH = system: PRKCH
PRKCI = system: PRKCI
PRKCQ = system: PRKCQ
PRKD1 = system: PRKD1
PRKD2 = system: PRKD2
PRKD3 = system: PRKD3
PRKG1 = system: PRKG1
PRKG2 = system: PRKG2
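Note: KINOMEscan kinase panel screen.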

| SMILES | %Inh (PIP5K2C) | %Inh (PKAC-alpha) | %Inh (PKAC-beta) | %Inh (PKMYT1) | %Inh (PKN1) | %Inh (PKN2) | %Inh (PLK1) | %Inh (PLK2) | %Inh (PLK3) | %Inh (PLK4) | %Inh (PRKCD) | %Inh (PRKCE) | %Inh (PRKCH) | %Inh (PRKCI) | %Inh (PRKCQ) | %Inh (PRKD1) | %Inh (PRKD2) | %Inh (PRKD3) | %Inh (PRKG1) | %Inh (PRKG2) |
| --- | --- | --- | --- | --- | --- | --- | --- | --- | --- | --- | --- | --- | --- | --- | --- | --- | --- | --- | --- | --- |
| CCCc1ccc(S(=O)(=O)NC2CCN(c3ccnc(Nc4ccc(OC)cc4)n3)C2)cc1 (stereo not shown) [GSK1379737] | 66% | 0% | 0% | 0% | 0% | 0% | 1% | 0% | 0% | 0% | 0% | 9% | 0% | 11% | 0% | 0% | 3% | 9% | 0% | 0% |
| Fc1ccc(-c2ncn(CCCNCc3ccccc3)c2-c2ccncc2)cc1 | 3% | 26% | 6% | 27% | 23% | 1% | 0% | 5% | 13% | 32% | 0% | 26% | 0% | 0% | 30% | 20% | 0% | 27% | 7% | 0% |
| FC(F)(F)c1cc(Nc2nccc(-c3c(-c4ccc(Cl)cc4)nn4ncccc34)n2)ccc1Cl [GW829351] | 0% | 0% | 0% | 0% | 0% | 0% | 0% | 0% | 3% | 7% | 0% | 17% | 0% | 0% | 3% | 0% | 0% | 0% | 23% | 0% |
| COc1ccc(-c2oc3ncnc(N)c3c2-c2ccc(OC)cc2)cc1 [SB-589132] | 63% | 0% | 0% | 0% | 0% | 0% | 3% | 0% | 0% | 0% | 0% | 28% | 4% | 35% | 0% | 30% | 0% | 0% | 0% | 0% |
| C[C@H]1CC[C@@H](C(=O)Nc2ccccc2)CN1c1cc(-c2ccc3c(N)n[nH]c3c2)nc(N)n1 [GSK2283293] | 15% | 0% | 0% | 0% | 0% | 0% | 0% | 4% | 0% | 0% | 0% | 0% | 24% | 24% | 4% | 0% | 4% | 0% | 0% | 4% |
| N#Cc1ccc(Oc2ccc(Nc3ncnc4cc[nH]c34)cc2Cl)cc1 | 0% | 8% | 0% | 19% | 0% | 0% | 4% | 5% | 11% | 21% | 0% | 0% | 22% | 12% | 19% | 0% | 10% | 0% | 0% | 30% |
| CC(=O)Nc1n[nH]c2ncc(-c3ccccc3)cc12 [SB-548492] | 0% | 0% | 14% | 0% | 0% | 29% | 1% | 27% | 25% | 8% | 7% | 17% | 10% | 0% | 0% | 0% | 0% | 0% | 30% | 20% |
| FC(F)(F)c1ccc(-c2cc(-c3c[nH]nc3-c3ccccn3)ccn2)cc1 [GW599550] | 59% | 10% | 6% | 0% | 0% | 0% | 0% | 0% | 0% | 10% | 0% | 6% | 21% | 23% | 16% | 23% | 16% | 17% | 4% | 2% |
| Fc1cccc(COc2ccc(Nc3ncnc4cc[nH]c34)cc2Cl)c1 | 5% | 25% | 1% | 10% | 0% | 0% | 23% | 23% | 23% | 27% | 14% | 0% | 0% | 12% | 10% | 0% | 25% | 0% | 2% | 13% |
| Nc1n[nH]c2nnc(-c3ccccc3)cc12 [SB-517389] | 7% | 0% | 0% | 0% | 7% | 0% | 0% | 35% | 33% | 9% | 0% | 9% | 23% | 18% | 0% | 0% | 0% | 0% | 0% | 0% |
| CNc1nccc(-c2c(-c3ccc(F)cc3)ncn2CCCN2CCOCC2)n1 [SB-222516] | 0% | 1% | 19% | 0% | 0% | 36% | 41% | 14% | 0% | 0% | 1% | 5% | 0% | 20% | 0% | 0% | 0% | 0% | 14% | 16% |

From publication PMC5540273 (PLoS ONE, 2017)
